Results on 14 compounds are retold here after PubChem BioAssay (NCI).

Among the test systems are T-47D breast; BT-549 breast; MDA-MB-435 melanoma; SW-620 colon; MCF7 breast; HCT-116 colon; HCC-2998 colon; KM12 colon.
What all share (assay): NCI-60 one-dose screen, 48 h (100 = growth as untreated, 0 = no growth, -100 = all killed)

SMILES strings stand for the structures. “And” between values parts separate entries of the source, which are not always exact repeats. Equal values may be shown once. The panel holds about 83,000 compounds, 20% with a hit somewhere; the sample as a whole holds those more often.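 In brief: 96-well plates, 48 h treatment, single concentration, percent growth endpoint.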 The source made the active and inactive calls. How the source made its calls: active means growth percent below 10; inactive means the rest.

`CCOC(=O)C(=Cc1ccc(C#N)cc1)C(=O)OCC`: the growth with T-47D breast (10 µM unless noted) was 9.64% (active); in the assay with BT-549 breast (10 µM unless noted) it was 47.3% (inactive); with MDA-MB-435 melanoma (10 µM unless noted) it was 8.84% (active); in the assay with SW-620 colon (10 µM unless noted), 0.79% (active); in the assay with MCF7 breast (10 µM unless noted), 12.3% (inactive); in the assay on HCT-116 colon (10 µM unless noted), -13.1% (active). Further, the growth with HCC-2998 colon (10 µM unless noted) is 78.7% (inactive); in the assay with KM12 colon (10 µM unless noted) it was 29.8% (inactive).

Consider `N#CC1=C(N)Oc2c(sc3c(Br)cccc23)C1c1ccccn1` (stereo not drawn), for which the growth in the assay with T-47D breast (10 µM unless noted) is 34.3% (inactive); with BT-549 breast (10 µM unless noted), 31.4% (inactive); in the assay with MDA-MB-435 melanoma (10 µM unless noted), 77.4% (inactive); in the assay on SW-620 colon (10 µM unless noted), 34.8% (inactive); in the assay on MCF7 breast (10 µM unless noted) it was 18.8% (inactive); in the assay with HCT-116 colon (10 µM unless noted), 27.9% (inactive). The growth was 72.9% (inactive) in the assay on HCC-2998 colon (10 µM unless noted) and 34.9% (inactive) with KM12 colon (10 µM unless noted).

Regarding `CONC1=Nc2cc(NC(N)=NCc3ccccc3)c(N(C)C3CCCCC3)cc2OC1`, the growth in the assay with T-47D breast (10 µM unless noted) was 63.7% (inactive); with BT-549 breast (10 µM unless noted) it was 92% (inactive); in the assay on MDA-MB-435 melanoma (10 µM unless noted) it was 73% (inactive); in the assay with SW-620 colon (10 µM unless noted), 75% (inactive); with MCF7 breast (10 µM unless noted) it was 36.1% (inactive); in the assay on HCT-116 colon (10 µM unless noted), 45.8% (inactive). Further, the growth was 22.1% (inactive) in the assay on HCC-2998 colon (10 µM unless noted) and 61.5% (inactive) in the assay with KM12 colon (10 µM unless noted).

For `CCN1C(=O)N(c2ccccc2)C2NC(=S)N(/N=C/C=C/c3ccccc3)C21` (stereo not drawn), the growth was 38.2% (inactive) with T-47D breast (10 µM unless noted); -8.95% (active) with BT-549 breast (10 µM unless noted); -35.1% (active) in the assay with MDA-MB-435 melanoma (10 µM unless noted); 26.5% (inactive) in the assay on SW-620 colon (10 µM unless noted); 3.24% (active) in the assay on MCF7 breast (10 µM unless noted); 2.69% (active) with HCT-116 colon (10 µM unless noted). Besides, the growth with HCC-2998 colon (10 µM unless noted) was 17.6% (inactive); with KM12 colon (10 µM unless noted), 21% (inactive).

Take `COC(=O)c1nc(-c2ccc(C)cc2)oc1S(=O)(=O)c1ccc(Cl)cc1`: the growth was 88.6% (inactive) with T-47D breast (10 µM unless noted); 83.4% (inactive) with BT-549 breast (10 µM unless noted); 107% (inactive) in the assay with MDA-MB-435 melanoma (10 µM unless noted); 80% (inactive) with SW-620 colon (10 µM unless noted); 89.8% (inactive) in the assay on MCF7 breast (10 µM unless noted); 77.7% (inactive) with HCT-116 colon (10 µM unless noted). The results for the growth in the assay on HCC-2998 colon (10 µM unless noted) and in the assay with KM12 colon (10 µM unless noted) were 112% (inactive) and 116% (inactive), respectively.

For the compound `CCN(Cc1ccccc1)c1ccc(/C=C2\COc3ccccc3C2=O)cc1`, the growth with T-47D breast (10 µM) was 78.3% (inactive); in the assay on T-47D breast (100 µM) it was 12.3% (inactive); with BT-549 breast (10 µM) it was 95.6% (inactive); with BT-549 breast (100 µM), 16.3% (inactive); with MDA-MB-435 melanoma (10 µM), 95.7% (inactive); in the assay on MDA-MB-435 melanoma (100 µM) it was -44.7% (active). The growth is 87.4% (inactive) with SW-620 colon (10 µM); 28.1% (inactive) in the assay on SW-620 colon (100 µM); 81.5% (inactive) in the assay with MCF7 breast (10 µM); 17.5% (inactive) with MCF7 breast (100 µM); 86.1% (inactive) in the assay with HCT-116 colon (10 µM); 30.8% (inactive) in the assay on HCT-116 colon (100 µM). Moreover, the growth in the assay on HCC-2998 colon (10 µM) is 102% (inactive); in the assay with HCC-2998 colon (100 µM), 66.8% (inactive); in the assay on KM12 colon (10 µM), 98.3% (inactive); in the assay with KM12 colon (100 µM), 21.8% (inactive).

`CCCc1cc(C(N)=S)ccn1`: the growth in the assay with T-47D breast (10 µM unless noted) is 105% (inactive); in the assay on BT-549 breast (10 µM unless noted), 98.1% (inactive); in the assay with MDA-MB-435 melanoma (10 µM unless noted), 105% (inactive); with SW-620 colon (10 µM unless noted), 107% (inactive); in the assay with MCF7 breast (10 µM unless noted), 108% (inactive); with HCT-116 colon (10 µM unless noted), 95.8% (inactive).

As for `CC(=O)N1N=C(c2ccc(Nc3nc(Nc4ccc(F)cc4)nc(Nc4ccc(F)cc4)n3)cc2)CC1c1ccccc1` (stereo not drawn), the growth with T-47D breast (10 µM unless noted) was 56.2% (inactive); in the assay on BT-549 breast (10 µM unless noted), 120% (inactive); in the assay with MDA-MB-435 melanoma (10 µM unless noted) it was 105% (inactive); with SW-620 colon (10 µM unless noted), 95.7% (inactive); in the assay on MCF7 breast (10 µM unless noted) it was 66.2% (inactive); with HCT-116 colon (10 µM unless noted), 80.7% (inactive). The figures for the growth with HCC-2998 colon (10 µM unless noted) and in the assay with KM12 colon (10 µM unless noted) were 94.3% (inactive) and 89.1% (inactive), respectively.

With `O=S(=O)(O)c1ccc(N=Nc2ccc(N=Nc3cccc4ccccc34)c(S(=O)(=O)O)c2)cc1`, the growth in the assay with T-47D breast (10 µM unless noted) was 81.3% (inactive); with BT-549 breast (10 µM unless noted) it was 108% (inactive); in the assay with MDA-MB-435 melanoma (10 µM unless noted) it was 108% (inactive); in the assay on SW-620 colon (10 µM unless noted) it was 96.2% (inactive); with MCF7 breast (10 µM unless noted) it was 78.1% (inactive); with HCT-116 colon (10 µM unless noted) it was 102% (inactive). Further, the figures for the growth with HCC-2998 colon (10 µM unless noted) and in the assay with KM12 colon (10 µM unless noted) were 108% (inactive) and 104% (inactive), respectively.

Take `CCC(=C(c1ccc(OCCCN(C)C)cc1)c1ccc(OCCCN(C)C)cc1)c1ccc(Cl)cc1`: the growth was -66.8% (active) in the assay with T-47D breast (10 µM unless noted); -92.6% (active) in the assay on BT-549 breast (10 µM unless noted); -95.5% (active) with MDA-MB-435 melanoma (10 µM unless noted); -73.7% (active) in the assay on SW-620 colon (10 µM unless noted); -79.2% (active) in the assay on MCF7 breast (10 µM unless noted); -94% (active) with HCT-116 colon (10 µM unless noted). Also, the figures for the growth in the assay with HCC-2998 colon (10 µM unless noted) and in the assay with KM12 colon (10 µM unless noted) were -80.8% (active) and -78.7% (active), respectively.

Turning to `COc1ccc(/C=C2/C(=O)N=C3N2NC(c2ccccc2)=CN3c2ccccc2)cc1`, the growth in the assay with T-47D breast (10 µM unless noted) is 106% (inactive); in the assay with BT-549 breast (10 µM unless noted) it was 96% (inactive); in the assay on MDA-MB-435 melanoma (10 µM unless noted), 108% (inactive); in the assay on SW-620 colon (10 µM unless noted), 101% (inactive); with MCF7 breast (10 µM unless noted) it was 99.9% (inactive); with HCT-116 colon (10 µM unless noted), 99.8% (inactive). Further, the values for the growth in the assay on HCC-2998 colon (10 µM unless noted) and with KM12 colon (10 µM unless noted) were 97.7% (inactive) and 108% (inactive), respectively.

Regarding `N#C/C(=N\Nc1ccc(Cl)cc1)C(=O)Nc1cc(-c2ccccc2)nn1-c1ccccc1`, the growth was 14.7% (inactive) in the assay on T-47D breast (10 µM unless noted); 11.4% (inactive) with BT-549 breast (10 µM unless noted); 28.6% (inactive) with MDA-MB-435 melanoma (10 µM unless noted); 21.4% (inactive) with SW-620 colon (10 µM unless noted); 16.9% (inactive) with MCF7 breast (10 µM unless noted); 8.26% (active) with HCT-116 colon (10 µM unless noted). In addition, the growth with HCC-2998 colon (10 µM unless noted) is 39.4% (inactive); in the assay on KM12 colon (10 µM unless noted), 32.4% (inactive).

Regarding `CC(Sc1ccccc1)C(=O)O` (stereo not drawn), the growth with T-47D breast (10 µM unless noted) is 105% (inactive); in the assay on BT-549 breast (10 µM unless noted), 96.5% (inactive); with MDA-MB-435 melanoma (10 µM unless noted), 96.5% (inactive); with SW-620 colon (10 µM unless noted), 102% (inactive); in the assay with MCF7 breast (10 µM unless noted), 99.5% (inactive); in the assay on HCT-116 colon (10 µM unless noted) it was 88% (inactive). The growth with HCC-2998 colon (10 µM unless noted) was 120% (inactive); in the assay on KM12 colon (10 µM unless noted), 107% (inactive).

As for `CC[C@]12CN3CCc4c([nH]c5ccccc45)[C@@](C(=O)OC)(c4cc5c(cc4OC)N(C)[C@H]4[C@@](O)(C(=O)OC)[C@H](OC(C)=O)[C@]6(CC)C=CCN7CC[C@]54[C@@H]76)CC(C3)[C@H]1O2` (stereo partly drawn), the growth in the assay on T-47D breast (10 µM unless noted) is 54.8% (inactive); in the assay on BT-549 breast (10 µM unless noted), -26% (active); in the assay with MDA-MB-435 melanoma (10 µM unless noted) it was -43.8% (active); with SW-620 colon (10 µM unless noted), 17.1% (inactive); in the assay with MCF7 breast (10 µM), 15.7% (inactive); in the assay with MCF7 breast (100 µM) it was 35.1% (inactive) and -19% (active). The growth with HCT-116 colon (10 µM unless noted) is 0.479% (active); in the assay with KM12 colon (10 µM unless noted) it was -17.6% (active).
